Test results reported in PubChem BioAssay.
Active and inactive are the calls of the source. Unless noted, no rule for the calls is given here.

What was measured:
[1] = resazurin metabolic signal in HepG2 cells – cell-based, resazurin fluorescence, 24 h, PK04 Diversity Set, profiling panel (AID 1172); settings: HepG2 viability, higher = more signal
[2] = budding yeast growth changes without added modifier – OD600, strain BY4716, 24 h, basal condition, primary screen (AID 1173); settings: S. cerevisiae BY4716 growth, OD600, 24 h; higher = more signal, called active from +8 up or from −8 down
[3] = viability profiling in MM1S myeloma cells – cell-based, resazurin fluorescence, basal, 24 h, PK04 Diversity Set, profiling panel (AID 1174); settings: higher = more signal, called active from +8 up or from −8 down;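 also: MM1S multiple myeloma cell line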
[4] = target: Dihydroorotate dehydrogenase (quinone), mitochondrial (Plasmodium falciparum (isolate 3D7)) (UniProt Q08210); experiment: inhibition of P. falciparum DHODH – biochemical, C-terminal His tag, absorbance 600 nm, primary screen (AID 1175); settings: PfDHODH enzyme, DCIP absorbance 600 nm; higher = more signal, called active from +8 up or from −8 down;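 also: recombinant parasite enzyme with a five histidine tag at its C terminus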
Chain of Dihydroorotate dehydrogenase (quinone), mitochondrial (Plasmodium falciparum (isolate 3D7)) (Q08210 whole entry, looked up): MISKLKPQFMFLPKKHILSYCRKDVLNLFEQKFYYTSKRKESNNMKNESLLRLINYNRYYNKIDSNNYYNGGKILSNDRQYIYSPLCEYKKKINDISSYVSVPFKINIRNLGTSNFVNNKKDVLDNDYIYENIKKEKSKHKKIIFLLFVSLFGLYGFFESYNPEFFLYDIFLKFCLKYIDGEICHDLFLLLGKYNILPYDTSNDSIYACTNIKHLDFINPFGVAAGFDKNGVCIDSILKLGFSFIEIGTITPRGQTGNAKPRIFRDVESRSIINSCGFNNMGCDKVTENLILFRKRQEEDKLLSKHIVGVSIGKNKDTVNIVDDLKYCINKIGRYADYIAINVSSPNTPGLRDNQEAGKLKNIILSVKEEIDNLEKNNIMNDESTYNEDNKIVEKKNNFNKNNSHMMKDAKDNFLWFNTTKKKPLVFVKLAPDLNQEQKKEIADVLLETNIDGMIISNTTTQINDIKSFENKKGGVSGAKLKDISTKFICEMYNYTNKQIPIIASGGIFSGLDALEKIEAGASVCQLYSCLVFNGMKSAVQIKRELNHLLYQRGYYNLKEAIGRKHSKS

[5] = inhibition of PAO1 biofilm formation – strain PAO1, LB-PBS medium, absorbance 600 nm, primary screen (AID 1176); settings: P. aeruginosa PAO1 growth/biofilm, A600, 12 h; higher = more signal
[6] = growth modulation of vineyard yeast isolate – strain RM11-1a, OD600, basal, 24 h, primary screen (AID 1177);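 also: cultures grown under basal conditions with no added stressor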; settings: S. cerevisiae RM11-1a growth, OD600, 24 h; higher = more signal, called active from +8 up or from −8 down
[7] = growth of efflux-deficient E. coli DRC39 – strain DRC39, OD650, 24 h, E. coli filamentation inducers, primary screen (AID 1178);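 also: growth measured as culture turbidity by optical density at 650 nm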; settings: E. coli DRC39 acrAB, higher = more signal, called active from +8 up or from −8 down
[8] = growth of efflux-deficient E. coli DRC39 – strain DRC39, OD650, 48 h, E. coli filamentation inducers, primary screen (AID 1179);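 also: screen aims at cell division blockers that make cells filament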; settings: E. coli DRC39 delta-acrAB growth, higher = more signal, called active from +8 up or from −8 down
[9] = viability profiling in RPMI8226 myeloma cells – cell-based, resazurin fluorescence, basal, 24 h, PK04 Diversity Set, profiling panel (AID 1180); settings: higher = more signal;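 also: RPMI8826 multiple myeloma cell line at 5000 cells per well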
[10] = target: E3 ubiquitin-protein ligase XIAP (Homo sapiens) (UniProt P98170); experiment: small molecules binding XIAP protein – biophysical, small-molecule microarray, fluorescence 635 nm, primary screen (AID 1181); settings: higher = more signal;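 also: score merges 667 nm emission and signal to noise over triplicate slides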
Chain of E3 ubiquitin-protein ligase XIAP (Homo sapiens) (P98170 whole entry, looked up, the tested form may be a part): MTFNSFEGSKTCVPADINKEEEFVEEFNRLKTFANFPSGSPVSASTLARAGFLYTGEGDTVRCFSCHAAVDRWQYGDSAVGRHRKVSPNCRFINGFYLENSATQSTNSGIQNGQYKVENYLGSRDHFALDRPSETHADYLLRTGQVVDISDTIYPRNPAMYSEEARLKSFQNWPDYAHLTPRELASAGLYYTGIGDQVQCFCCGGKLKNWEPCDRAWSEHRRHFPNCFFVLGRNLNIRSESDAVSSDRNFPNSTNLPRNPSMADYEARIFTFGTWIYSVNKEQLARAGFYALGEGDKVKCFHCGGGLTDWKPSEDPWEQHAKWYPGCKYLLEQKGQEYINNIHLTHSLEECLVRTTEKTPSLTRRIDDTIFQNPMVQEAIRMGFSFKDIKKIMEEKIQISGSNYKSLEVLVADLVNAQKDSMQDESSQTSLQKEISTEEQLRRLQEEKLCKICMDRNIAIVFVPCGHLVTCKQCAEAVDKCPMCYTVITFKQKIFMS

[11] = test system: XIP peptide (Xip251-270) binding; experiment: XIP fragment 251-270 binding compounds – biochemical, small-molecule microarray, fluorescence 635/667 nm, 0.1 µg/mL protein, primary screen (AID 1182); settings: fluorescent protein binding, 635 nm, higher = more signal, called active from +8 up or from −8 down
[12] = test system: XIP peptide (Xip251-270); experiment: compounds binding XIP fragment 251-270 – biochemical, small-molecule microarray, fluorescence 635/667 nm, 0.5 µg/mL protein, primary screen (AID 1183); settings: fluorescence 635 nm, higher = more signal
[13] = blood-stage malaria parasite viability loss – strain 3D7, DAPI fluorescence, 100 nL, primary screen (AID 1184);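 also: parasites grown inside human red blood cells in medium with human serum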; settings: P. falciparum 3D7 growth, 3 d, higher = more signal
[14] = target: Homeobox protein Hox-A13 (Mus musculus) (UniProt Q62424); experiment: disruptors of Hoxa13 oligonucleotide interaction – biochemical, fluorescence polarization, labeled oligonucleotide, primary screen (AID 1185); settings: Hoxa13:DNA binding, 15 min, higher = more signal, called active from +8 up or from −8 down
Chain of Homeobox protein Hox-A13 (Mus musculus) (Q62424 whole entry, looked up): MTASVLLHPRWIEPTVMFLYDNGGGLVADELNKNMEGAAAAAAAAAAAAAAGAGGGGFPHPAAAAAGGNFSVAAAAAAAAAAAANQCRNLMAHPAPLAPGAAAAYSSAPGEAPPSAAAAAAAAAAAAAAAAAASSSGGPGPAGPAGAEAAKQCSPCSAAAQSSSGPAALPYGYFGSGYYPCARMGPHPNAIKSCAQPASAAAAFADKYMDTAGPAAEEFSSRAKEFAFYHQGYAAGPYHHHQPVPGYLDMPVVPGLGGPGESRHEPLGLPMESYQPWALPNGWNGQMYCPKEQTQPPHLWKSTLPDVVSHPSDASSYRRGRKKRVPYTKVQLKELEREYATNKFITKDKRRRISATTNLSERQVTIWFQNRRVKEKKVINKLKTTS

Row | Compound | z-score [1] | z-score [2] | z-score [3] | composite z-score [4] | z-score [5] | z-score [6] | z-score [7] | z-score [8] | z-score [9] | composite z-score [10] | composite z-score [11] | composite z-score [12] | z-score [13] | z-score [14]
1 | CC(C)CON=C1C[C@@H](O)[C@@H](O)[C@@H]2[C@@H]3C(=O)N(Cc4ccccc4)C(=O)[C@@H]3CC[C@@H]12 | 0.854 | -0.608 (inactive) | 0.334 (inactive) | -0.282 (inactive) | -0.495 (inactive) | 0.407 (inactive) | 0.426 (inactive) | 0.918 (inactive) | 0.731 | -0.242 | -0.347 (inactive) | -0.229 | -0.388 | -0.596 (inactive)
2 | COC(=O)CC=C[C@H](C)[C@H](CO)NS(=O)(=O)c1ccc(C)cc1 | -0.502 | -0.342 (inactive) | -0.701 (inactive) | 0.0702 (inactive) | 1.09 (inactive) | -0.513 (inactive) | -0.586 (inactive) | -0.6 (inactive) | 0.139 | -0.123 | -0.291 (inactive) | 0.507 | 0.225 | -1.56 (inactive)
3 | COC(=O)CC=C[C@@H](C)[C@@H](C=NO[C@H](C)c1cn([C@@H]2COC[C@H]2O)nn1)OC | -0.879 | -0.435 (inactive) | -0.179 (inactive) | -0.295 (inactive) | 0.666 (inactive) | 0.0782 (inactive) | 0.773 (inactive) | 0.878 (inactive) | -0.359 | -0.0206 | -0.107 (inactive) | 0.446 | 0.354 | 0.0624 (inactive)
4 | CC(CCN1CCCCc2nc(C)c(C)cc21)=NOC(C)CN1CCCc2nc(C)c(C)cc21 (centres undefined) | -0.0636 | -0.0975 (inactive) | -0.542 (inactive) | 0.333 (inactive) | 1.03 (inactive) | 0.325 (inactive) | 0.529 (inactive) | -0.936 (inactive) | -0.0794 | 1.56 | 0.829 (inactive) | 0.731 | 0.507 | -10.5 (active)
5 | O=C1[C@H]2[C@H]3[C@H](O)[C@H](O)CC(=NOCc4ccccc4)[C@@H]3CC[C@H]2C(=O)N1C1CCCCC1 | -0.116 | -3.16 (inactive) | -0.321 (inactive) | 0.35 (inactive) | 1.29 (inactive) | 0.594 (inactive) | -0.315 (inactive) | -0.881 (inactive) | -0.456 | -0.144 | -0.112 (inactive) | 0.0602 | -0.368 | -5.72 (inactive)
6 | C#CCCCON=C1C[C@@H](O)[C@@H](O)[C@@H]2[C@@H]3C(=O)N(c4cccc(Oc5ccccc5)c4)C(=O)[C@@H]3CC[C@@H]12 | 0.32 | -1.13 (inactive) | 0.47 (inactive) | 1 (inactive) | -0.601 (inactive) | -0.293 (inactive) | -0.146 (inactive) | -0.0303 (inactive) | 0.868 | 0.0153 | -0.0382 (inactive) | 0.481 | -1.96 | -5.65 (inactive)
7 | CCN1C(=O)[C@H]2[C@H]3[C@H](O)[C@H](O)CC(=NO[C@@H]4O[C@H](CO)[C@@H](O)[C@H](O)[C@H]4O)[C@@H]3CC[C@H]2C1=O | -0.59 | -0.369 (inactive) | -0.596 (inactive) | -0.794 (inactive) | -0.343 (inactive) | -0.654 (inactive) | 0.226 (inactive) | 0.117 (inactive) | -0.922 | 0.0623 | -0.232 (inactive) | -0.321 | 1.82 | -0.0696 (inactive)
8 | C[C@@H]1CCC2C(=O)N(Cc3ccccc3)C[C@@H](O)CN2[C@H]1c1ccc(Br)cc1 (some centres undefined) | 0.644 | -5.68 (inactive) | 0.726 (inactive) | -1.3 (inactive) | 0.924 (inactive) | -1.71 (inactive) | 0.957 (inactive) | -1.25 (inactive) | 0.39 | -0.0009 | 1 (inactive) | 0.689 | 0.787 | -3.92 (inactive)
9 | CCCNC(=O)OC[C@H]1O[C@H](CCON=C[C@@H](OC)[C@H](C)C=CCC(=O)OC)C=C[C@@H]1Oc1ccc(OC)cc1 | 0.173 | 0.746 (inactive) | 0.345 (inactive) | 0.329 (inactive) | -0.537 (inactive) | 0.198 (inactive) | 0.356 (inactive) | 0.138 (inactive) | 1.95 | -0.0361 | 0.228 (inactive) | 0.162 | 0.232 | -5.88 (inactive)
10 | COC(=O)[C@@H]1CC[C@H](C)[C@@H](c2ccc(C)cc2)N1C(=O)c1ccc(C=NOC[C@@H](O)COCc2ccco2)cc1 | -0.609 | -0.346 (inactive) | -1.06 (inactive) | 0.13 (inactive) | 0.147 (inactive) | 0.0787 (inactive) | 0.462 (inactive) | 0.663 (inactive) | -1.49 | -0.0891 | -0.484 (inactive) | -1.03 | -2.31 | -6.19 (inactive)
11 | O=C(NN=C1C[C@@H](O)[C@@H](O)[C@@H]2[C@@H]3C(=O)N(c4ccc(F)cc4F)C(=O)[C@@H]3CC[C@@H]12)OCc1ccccc1 | 0.801 | 0.207 (inactive) | 0.442 (inactive) | -0.192 (inactive) | -1.09 (inactive) | 1.01 (inactive) | 0.502 (inactive) | 0.873 (inactive) | 0.508 | -0.27 | -0.269 (inactive) | 0.159 | 0.823 | -1.72 (inactive)
12 | O=C(NN=C1C[C@@H](O)[C@@H](O)[C@@H]2[C@@H]3C(=O)N(c4cccc(Oc5ccccc5)c4)C(=O)[C@@H]3CC[C@@H]12)OCc1ccccc1 | -0.198 | 0.498 (inactive) | 0.243 (inactive) | 0.351 (inactive) | 0.0942 (inactive) | 0.775 (inactive) | -0.134 (inactive) | -0.192 (inactive) | 0.464 | -0.0506 | -0.0987 (inactive) | 0.381 | -0.763 | -4.96 (inactive)
13 | O=C1[C@H]2[C@H]3[C@H](O)[C@H](O)CC(=NOC[C@@H](O)COCc4ccco4)[C@H]3CC[C@H]2C(=O)N1C1CCCCC1 | 0.0194 | -0.563 (inactive) | -0.304 (inactive) | -2.13 (inactive) | 0.188 (inactive) | -0.479 (inactive) | 0.426 (inactive) | -0.0377 (inactive) | -0.263 | 0.116 | -0.26 (inactive) | -0.37 | -1.24 | -0.271 (inactive)
14 | COC(=O)[C@@H]1CC[C@H](C)[C@@H](c2ccc(C)cc2)N1C(=O)c1ccc(C=NOC(C)CN2CCCCc3nc(C)c(C)cc32)cc1 (some centres undefined) | 1.03 | -0.104 (inactive) | -0.725 (inactive) | 0.613 (inactive) | 0.642 (inactive) | 0.984 (inactive) | 0.419 (inactive) | -0.27 (inactive) | -0.0629 | 0.147 | -0.206 (inactive) | 0.51 | -1.76 | -3.03 (inactive)
15 | CC[C@@H](c1ccccc1)n1c(=O)n2n(c1=O)[C@H]1[C@H](O)[C@@H]3O[C@@H]3C(=NOCC(C)C)[C@H]1CC2 | -0.0871 | 0.747 (inactive) | -0.349 (inactive) | 0.777 (inactive) | -0.413 (inactive) | 0.49 (inactive) | 0.258 (inactive) | -1.31 (inactive) | 0.0402 | -0.0525 | -0.242 (inactive) | 0.68 | -0.265 | -2.28 (inactive)
16 | COC(=O)[C@H](C)NC(=O)CCC1CC(OC(=O)NCCc2ccc(F)cc2)CC2(CCCC(COC(=O)NCC(c3ccccc3)c3ccccc3)O2)O1 (some centres undefined) | 0.725 | 0.718 (inactive) | 0.476 (inactive) | -0.216 (inactive) | 0.0251 (inactive) | 1.31 (inactive) | 1.06 (inactive) | 0.706 (inactive) | 0.809 | -0.323 | 0.477 (inactive) | 0.577 | -1.32 | -4.47 (inactive)
17 | COc1ccc(COC(=O)NN=C2C[C@@H](O)[C@@H](O)[C@@H]3[C@@H]4C(=O)N(Cc5ccc6c(c5)OCO6)C(=O)[C@@H]4CC[C@@H]23)cc1 | 0.466 | -0.839 (inactive) | 0.401 (inactive) | -1.68 (inactive) | 2.55 (inactive) | -1.83 (inactive) | -0.459 (inactive) | -0.279 (inactive) | 1.24 | -0.0792 | 0.361 (inactive) | -0.239 | 0.142 | 0.284 (inactive)
18 | CCOC(=O)NN=C1C[C@@H](O)[C@@H](O)[C@@H]2[C@@H]3C(=O)N(C4CCCCC4)C(=O)[C@@H]3CC[C@H]12 | -0.912 | 0.486 (inactive) | -0.74 (inactive) | 0.406 (inactive) | -0.0941 (inactive) | 0.0422 (inactive) | -0.43 (inactive) | -0.358 (inactive) | -0.927 | -0.0246 | 0.67 (inactive) | 0.485 | -1.68 | -1.77 (inactive)
19 | CC(C)=NOCc1ccc(-c2cc(-c3ccccc3)no2)cc1 | -0.503 | 0.288 (inactive) | -0.284 (inactive) | 0.21 (inactive) | -0.446 (inactive) | -0.194 (inactive) | 0.302 (inactive) | 0.387 (inactive) | -0.424 | 0.103 | -0.191 (inactive) | -0.0722 | 0.382 | 0.736 (inactive)
20 | COc1ccc(OC[C@H]2Cc3c(-c4ccccc4)nc4c(c3CO2)CN(CCOc2ccccc2)CC4)cc1 | -0.376 | -2.37 (inactive) | -0.0593 (inactive) | -3.16 (inactive) | -0.765 (inactive) | -0.314 (inactive) | -1.17 (inactive) | -0.458 (inactive) | 0.578 | -0.111 | 1.22 (inactive) | 0.71 | -1.34 | -2.66 (inactive)
21 | CCOC(=O)[C@H](CC(C)C)NC(=O)CCC1CC(OC(=O)NCc2cccc3ccccc23)CC2(CCCC(COC(=O)NCCc3ccccc3OC)O2)O1 (some centres undefined) | 0.563 | -0.581 (inactive) | 0.072 (inactive) | -0.987 (inactive) | 0.684 (inactive) | -0.0922 (inactive) | -0.436 (inactive) | -0.141 (inactive) | -0.31 | -0.134 | 1.05 (inactive) | 0.623 | -1.83 | -3.13 (inactive)
